Laboratory results taken from PubChem BioAssay (NCI).
About 83,000 compounds went through this panel and 20% of them were active in at least one assay; those are over-represented in the sample as a whole.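 Step 1: grow cells in 96-well plates. Step 2: add test compound at a single concentration. Step 3: incubate 48 h. Step 4: record percent growth.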 Unmarked numbers belong to inactive results. The source made the active and inactive calls. The calls were made as follows: active = growth percent below 10; inactive = the rest.

What follows are compounds tested on HL-60(TB) leukemia (assay: NCI-60 one-dose screen, 48 h (100 = growth as untreated, 0 = no growth, -100 = all killed)). Details: 10 µM unless noted.

Row | SMILES | growth
1 | CC(=O)N1c2ccccc2NC2=C(C(=O)NC2(C)C)C1c1ccco1 (stereo not given) | 65.1%
2 | O=S(=O)(NCCCNc1nccc(-c2c(-c3cccc(O)c3)nc3occn23)n1)c1ccc(Br)cc1 | 69.7%
3 | Nc1cc2c(cc1Br)-c1cc(Cl)ccc1C2=O | 83.8%
4 | COC(=O)C(c1ccccc1)C(CC(=O)c1ccccc1)c1ccccc1 (stereo not given) | 92.5%
5 | CC(Cc1nnc(SCC(=O)Nc2ccc(I)cc2)n1N)c1ccccc1 (stereo not given) | 158%
6 | Cc1cn(C)cn1 | 116%
7 | C#CCOc1ccc2ncnc(N3CCC(NC(=O)CCl)CC3)c2c1 | 68.8% [8.25 µM]
8 | C=C1C(=O)O[C@H]2[C@H]1CC/C(COC(=O)NCc1ccc(Cn3c(=O)sn(-c4ccc(Cl)cc4)c3=O)cc1)=C\CC[C@@]1(C)O[C@@H]21 | -11.4% (active)
9 | C/C(=N\NC(=O)c1ccncc1)c1ccc(N)cc1 | 90.2%
10 | Oc1[nH]c2ccccc2c1/C=c1/cc2c(c(-c3ccc(F)cc3)n1)=Nc1ccccc1-2 | -39.1% (active)
11 | CC1(C)CCC(S(=O)(=O)c2ccc3c(c2)/C(=N\O)c2cc(S(=O)(=O)N4CCN(c5ccc(F)cc5O)CC4)ccc2-3)CC1 | -70.7% (active)
12 | COc1cc(C(=O)/C=C/c2c(Cl)nc3sccn23)cc(OC)c1OC | 52.2%
13 | CCCNCC(=O)Nc1ccc(C(=O)OC(C)(C)CC)cc1 | 89.8%
14 | CCOP(=O)(OCC)/C(=C\N1C(=O)CC(=O)NC1=S)C(=O)OC | 103%
15 | COc1cccc(/C=C/C(=O)c2c(C)nc3ccccc3c2/C=C/c2ccc(C)cc2)c1OC | 36%
16 | CCCCCCCCCCCCCCCCCCOc1ccccc1CC(=O)NCC[N+]1(C)CCOCC1 | -10.6% (active)
17 | CSC1=Nc2c(c(C)c(-c3ccccc3)n2CCCCl)C2=NC(=O)CN12 | 27.4%
18 | O=[N+]([O-])c1cccc(-c2nc3sccn3c2-c2ccnc(NCCCNS(=O)(=O)c3ccc(Br)cc3)n2)c1 | 19.2%
19 | Cc1ccc2c(c1)c1nc3cc(C)c(C)cc3nc1n2CCN(C)C | 11%
20 | CCCCNC(=O)NS(=O)(=O)c1ccc(N2N=C(c3cc(C)ccc3C)CC2c2cc(OC)c(OC)c(OC)c2)cc1 (stereo not given) | -16.1% (active)

Row | SMILES | growth
21 | CNc1nc(C)c(-c2nc(Nc3cccc(S(N)(=O)=O)c3)ncc2F)s1 | -47.9% (active)
22 | O=c1[nH]c(-c2ccncc2)nc2sc3c(c12)CCCCCC3 | 91.4%
23 | CCCCCCCCCCC1OC(C)CC(C)O1 (stereo not given) | 92.9%
24 | O=C(/C=C/c1ccc(Cl)cc1)c1ccc(Nc2nc(NCCO)nc(Nc3ccc(Cl)cc3)n2)cc1 | 99.4%
25 | COc1c(Cl)cc(Cl)c2ccc(C=C3C(=O)N(C)C(=O)N(C)C3=O)nc12 | 98.1%
26 | N#Cc1c(N)n(CCNC(=O)c2ccccc2)c2nc3ccccc3nc12 | 34.5%
27 | CCCCCC(=O)Oc1ccc(/C(=C(\C)c2ccccc2)c2ccc(OCCN3CCCCC3)cc2)cc1 | 70.2%
28 | COc1cc(/C=C/C(=O)c2ccc(-n3cc(CN4CCN(c5cc6c(cc5F)c(=O)c(C(=O)O)cn6C5CC5)CC4)nn3)cc2)ccc1O | 90.3%
29 | N/C(=N\c1nc2ccccc2s1)NC(=O)Nc1cccc2ccccc12 | -26.8% (active)
30 | COc1ccc(F)cc1/C=C/C(=O)/C=C(/C=C/c1cc(F)ccc1OC)OB(F)F | -8.82% (active)
31 | Cc1cc(NC(=O)c2cnc(N3CCN(CCOCCOCCOCCOCCC(=O)N[C@H](C(=O)N4C[C@H](O)C[C@H]4C(=O)N[C@@H](C)c4ccc(-c5scnc5C)cc4)C(C)(C)C)CC3)cn2)c2ncccc2c1 | -21.1% (active)
32 | CCCCCCCCCCCCCCCCn1cc[n+](C)c1 | 45.7%
33 | ClC(Cl)(Cl)c1nc2nccnc2[nH]1 | 103%
34 | CC[N+](C)(CC)CCO | 96.9%
35 | O=C(NCCNc1nccc(-c2c(-c3cccc(O)c3)nc3sccn23)n1)c1ccccc1O | 59.8%
36 | COc1ccc(N/C=C/C2=[N+](C)c3ccccc3C2(C)C)c(OC)c1 | 99.3%
37 | c1ccc2sc(SCCCn3ccnc3)nc2c1 | 110%
38 | COC(=O)C1(NC(=O)CNC(=O)OCc2ccccc2)CCCC1 | 90.4%
39 | O=C1c2ccccc2C(=O)c2c1ccc1[nH]c(-c3cccs3)nc21 | 93.6%
40 | O=C1C2CC3C(CC2C(=O)[N]1[Sn]([c]1ccccc1)([c]1ccccc1)[c]1ccccc1)C1(Cl)C(Cl)=C(Cl)C3(Cl)C1(Cl)Cl (stereo not given) | -58% (active)
